Hit rate of the full screen: of about 5,500 compounds, about 2,000 (36%) were called active. Not shown: some 18% with an inconclusive outcome. Rule as the data show it: active = normalized growth mostly below about 0.91 (no sharp cut-off); inconclusive = no clear call, values can overlap the other calls; inactive = mostly above about 0.92. The list shows a part of the results.
Experiment: chemical genetic growth profiling, strain panel (AID 1159580);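 also: tested at 20 µM; growth read once vehicle control cultures reached saturation at 30 °C; 1 = growth at the plate median or of vehicle wells; lower values mean less growth of the strain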
Conditions: S. cerevisiae deletion strains, growth OD

Measured: normalized growth

CC(C)C(C)/C=C/C(C)[C@H]1CCC2C3=CCC4CC(=O)CC[C@]4(C)C3CC[C@@]21C (some centres not stated)
inactive: locus YAL013W, strain DEP1, stronger effect = lower value 1.04 | locus YAL021C, strain ccr4, stronger effect = lower value 0.999 | locus YAL026C, strain drs2, stronger effect = lower value 1 | locus YAL030W, strain snc1, stronger effect = lower value 1 | locus YBL061C, strain skt5, stronger effect = lower value 1 | locus YBR009C, strain hhf1, stronger effect = lower value 0.981 | locus YBR021W, strain FUR4, stronger effect = lower value 1 | locus YBR023C, strain chs3, stronger effect = lower value 0.995 | locus YBR171W, strain sec66, stronger effect = lower value 0.986 | locus YBR229C, strain ROT2, stronger effect = lower value 1.02 | locus YBR231C, strain swc5, stronger effect = lower value 1.03 | locus YBR279W, strain paf1, stronger effect = lower value 1 | locus YCL011C, strain gbp2, stronger effect = lower value 1.01 | locus YCL016C, strain dcc1, stronger effect = lower value 1.01 | locus YCL029C, strain bik1, stronger effect = lower value 1.02 | locus YCL061C, strain MRC1, stronger effect = lower value 1.01 | locus YCL069W, strain vba3, stronger effect = lower value 0.996 | locus YCR088W, strain abp1, stronger effect = lower value 1 | locus YDL005C, strain med2, stronger effect = lower value 1 | locus YDL035C, strain GPR1, stronger effect = lower value 0.992 | locus YDL040C, strain nat1, stronger effect = lower value 1 | locus YDL074C, strain BRE1, stronger effect = lower value 1 | locus YDL101C, strain DUN1, stronger effect = lower value 1.01 | locus YDL185W, strain tfp1, stronger effect = lower value 1.01 | locus YDL192W, strain arf1, stronger effect = lower value 0.996 | locus YDR001C, strain nth1, stronger effect = lower value 1 | locus YDR069C, strain doa4, stronger effect = lower value 0.997 | locus YDR101C, strain arx1, stronger effect = lower value 1.03 | locus YDR137W, strain rgp1, stronger effect = lower value 0.927 | locus YDR150W, strain NUM1, stronger effect = lower value 1.02 | locus YDR159W, strain sac3, stronger effect = lower value 1 | locus YDR162C, strain NBP2, stronger effect = lower value 0.97 | locus YDR195W, strain ref2 0.928 | locus YDR297W, strain sur2, stronger effect = lower value 1 | locus YDR318W, strain mcm21, stronger effect = lower value 1.01 | locus YDR334W, strain swr1, stronger effect = lower value 1 | locus YDR335W, strain msn5, stronger effect = lower value 1.01 | locus YDR388W, stronger effect = lower value 1.01 | locus YDR392W, strain spt3, stronger effect = lower value 0.941 | locus YDR502C, strain sam2, stronger effect = lower value 0.999 | locus YEL003W, strain gim4, stronger effect = lower value 1.01 | locus YEL037C, strain rad23, stronger effect = lower value 1 | locus YEL061C, strain CIN8 (second series), stronger effect = lower value 1.01 | locus YEL061C, strain CIN8, stronger effect = lower value 1.01 | locus YER015W, strain faa2, stronger effect = lower value 1 | locus YER016W, strain bim1, stronger effect = lower value 1 | locus YER110C, stronger effect = lower value 1.01 | locus YER111C, strain swi4, stronger effect = lower value 1 | locus YER155C, strain BEM2 (second series), stronger effect = lower value 0.984 | locus YER155C, strain BEM2, stronger effect = lower value 1.03 | locus YER167W, strain BCK2, stronger effect = lower value 1.03 | locus YFR010W, strain ubp6, stronger effect = lower value 1.01 | locus YGL078C, strain dbp3, stronger effect = lower value 0.98 | locus YGL086W, strain mad1, stronger effect = lower value 1 | locus YGL167C, strain pmr1, stronger effect = lower value 0.995 | locus YGL173C, strain kem1, stronger effect = lower value 0.995 | locus YGL227W, strain vid30, stronger effect = lower value 1 | locus YGL240W, strain doc1, stronger effect = lower value 0.999 | locus YGL248W, strain PDE1, stronger effect = lower value 1.01 | locus YGL253W, strain hxk2, stronger effect = lower value 1.01 | locus YGR078C, strain PAC10, stronger effect = lower value 1.01 | locus YGR135W, strain pre9, stronger effect = lower value 1 | locus YGR252W, strain gcn5, stronger effect = lower value 0.985 | locus YHR013C, strain ard1, stronger effect = lower value 0.968 | locus YHR027C, strain rpn1, stronger effect = lower value 1.01 | locus YHR030C, strain SLT2, stronger effect = lower value 1.03 | locus YHR079C, strain IRE1 (second series), stronger effect = lower value 1.01 | locus YHR094C, strain hxt1, stronger effect = lower value 1.02 | locus YHR129C, strain ARP1, stronger effect = lower value 1.02 | locus YHR142W, strain chs7, stronger effect = lower value 1 | locus YHR200W, strain rpn10, stronger effect = lower value 1.01 | locus YIL066C, strain RNR3, stronger effect = lower value 1.01 | locus YIL073C, strain SPO22, stronger effect = lower value 1.02 | locus YIL125W, strain kgd1, stronger effect = lower value 1.01 | locus YIR030C, strain dcg1, stronger effect = lower value 1.02 | locus YJL092W, strain hpr5, stronger effect = lower value 1.01 | locus YJL095W, strain BCK1 (second series), stronger effect = lower value 1.01 | locus YJL095W, strain BCK1, stronger effect = lower value 1.02 | locus YJL115W, strain asf1, stronger effect = lower value 0.99 | locus YJL129C, strain trk1, stronger effect = lower value 0.998 | locus YJL134W, strain LCB3, stronger effect = lower value 1.02 | locus YJL154C, strain vps35, stronger effect = lower value 1.01 | locus YJL164C, strain tpk1, stronger effect = lower value 0.998 | locus YJL166W, strain qcr8, stronger effect = lower value 1.01 | locus YJL168C, strain set2, stronger effect = lower value 1 | locus YJL187C, strain SWE1 (second series), stronger effect = lower value 1.01 | locus YJL187C, strain SWE1, stronger effect = lower value 1 | locus YJR043C, strain POL32, stronger effect = lower value 1.02 | locus YJR075W, strain HOC1, stronger effect = lower value 1.03 | locus YKL009W, strain mrt4, stronger effect = lower value 0.95 | locus YKL068W, stronger effect = lower value 1.01 | locus YKL085W, strain MDH1 (second series), stronger effect = lower value 1.02 | locus YKL085W, strain MDH1, stronger effect = lower value 1.02 | locus YKL160W, strain elf1, stronger effect = lower value 1.01 | locus YKR001C, strain vps1, stronger effect = lower value 1.01 | locus YKR026C, strain gcn3, stronger effect = lower value 0.971 | locus YKR091W, strain srl3, stronger effect = lower value 1.01 | locus YLL001W, strain dnm1, stronger effect = lower value 0.997 | locus YLL026W, stronger effect = lower value 1 | locus YLL041C, strain sdh2, stronger effect = lower value 1 | locus YLR027C, strain aat2, stronger effect = lower value 1.01 | locus YLR039C, strain RIC1, stronger effect = lower value 0.968 | locus YLR058C, strain SHM2, stronger effect = lower value 1.02 | locus YLR102C, strain apc9, stronger effect = lower value 1.01 | locus YLR221C, strain rsa3, stronger effect = lower value 1.01 | locus YLR258W, strain gsy2, stronger effect = lower value 1 | locus YLR262C, strain YPT6 (second series), stronger effect = lower value 0.895 | locus YLR262C, strain YPT6, stronger effect = lower value 0.952 | locus YLR268W, strain sec22, stronger effect = lower value 1 | locus YLR320W, strain mms22, stronger effect = lower value 0.965 | locus YLR330W, strain CHS5, stronger effect = lower value 1.03 | locus YLR342W, strain FKS1 (second series), stronger effect = lower value 1.03 | locus YLR342W, strain FKS1, stronger effect = lower value 1 | locus YLR357W, strain rsc2, stronger effect = lower value 0.978 | locus YLR370C, strain arc18, stronger effect = lower value 0.998 | locus YLR371W, strain rom2, stronger effect = lower value 1.01 | locus YLR384C, strain iki3, stronger effect = lower value 0.997 | locus YLR418C, strain cdc73, stronger effect = lower value 1.03 | locus YML016C, strain PPZ1, stronger effect = lower value 1.02 | locus YML032C, strain rad52, stronger effect = lower value 1 | locus YML120C, strain ndi1, stronger effect = lower value 1.01 | locus YML124C, strain tub3, stronger effect = lower value 1.02 | locus YMR058W, strain fet3, stronger effect = lower value 1.01 | locus YMR078C, strain ctf18, stronger effect = lower value 1.02 | locus YMR125W, strain sto1, stronger effect = lower value 1.01 | locus YMR129W, stronger effect = lower value 0.999 | locus YMR205C, strain PFK2, stronger effect = lower value 0.976 | locus YMR223W, strain ubp8, stronger effect = lower value 0.986 | locus YMR231W, strain pep5, stronger effect = lower value 0.999 | locus YMR307W, strain GAS1, stronger effect = lower value 1.2 | locus YNL067W, strain RPL9B, stronger effect = lower value 1.02 | locus YNL071W, strain lat1, stronger effect = lower value 1.01 | locus YNL209W, strain ssb2, stronger effect = lower value 1.01 | locus YNL233W, strain BNI4, stronger effect = lower value 1.03 | locus YNL248C, strain rpa49, stronger effect = lower value 0.995 | locus YNL250W, strain rad50, stronger effect = lower value 1.01 | locus YNL271C, strain bni1, stronger effect = lower value 1 | locus YNL298W, strain CLA4, stronger effect = lower value 0.991 | locus YNL307C, strain MCK1, stronger effect = lower value 1.02 | locus YNL322C, strain KRE1 (second series), stronger effect = lower value 0.996 | locus YNR049C, strain mso1, stronger effect = lower value 1 | locus YNR052C, strain pop2, stronger effect = lower value 0.971 | locus YOL012C, strain htz1 1.52 | locus YOL147C, strain pex11, stronger effect = lower value 1.01 | locus YOR001W, strain rrp6, stronger effect = lower value 1 | locus YOR061W, strain CKA2, stronger effect = lower value 1.02 | locus YOR069W, strain VPS5, stronger effect = lower value 1.02 | locus YOR070C, strain gyp1, stronger effect = lower value 1 | locus YOR080W, strain dia2, stronger effect = lower value 1 | locus YOR083W, strain WHI5, stronger effect = lower value 1.01 | locus YOR106W, strain vam3, stronger effect = lower value 0.995 | locus YOR136W, strain idh2, stronger effect = lower value 1 | locus YOR144C, strain elg1, stronger effect = lower value 1.01 | locus YOR184W, strain ser1, stronger effect = lower value 1 | locus YOR265W, strain rbl2, stronger effect = lower value 0.999 | locus YOR270C, strain vph1, stronger effect = lower value 1.04 | locus YOR290C, strain snf2, stronger effect = lower value 0.936 | locus YOR316C, strain cot1, stronger effect = lower value 1.01 | locus YPL051W, strain arl3, stronger effect = lower value 1.03 | locus YPL078C, strain atp4, stronger effect = lower value 1 | locus YPL106C, strain sse1, stronger effect = lower value 1.01 | locus YPL240C, strain hsp82, stronger effect = lower value 0.998 | locus YPR119W, strain clb2, stronger effect = lower value 1.02 | locus YPR141C, strain kar3, stronger effect = lower value 1.01 | locus YPR163C, strain tif3, stronger effect = lower value 1.01 | locus YPR167C, strain met16, stronger effect = lower value 1.01 | strain wtn01, stronger effect = lower value 0.991
